In ChEMBL document CHEMBL4513216, “Probing the Open Global Health Chemical Diversity Library for Multistage-Active Starting Points for Next-Generation Antimalarials” (ACS Infect Dis, 2020):
In all, about 68,000 compounds went through this assay and about 2,700 (4%) showed an effect of 50% or more. This excerpt belongs to a sample that is enriched for strong results.

system: Plasmodium berghei; experiment: Screen against P. berghei liver stage (PbLuc), transformed with Luciferase, at 2uM; type: functional, HepG2; settings: tested at 2 uM

Row | Structure (SMILES) | INHIBITION
1 | OC(COCc1ccco1)CN1CCc2c(ncn2C2CC2)C1 (stereo not drawn) | 35.23%
2 | COc1ccc(C(=O)N2CCOc3ccncc32)cc1 | -21.39%
3 | O=C1CC2(CCN(Cc3ccncc3)C2)CN1c1cccc(F)c1 (stereo not drawn) | 54.62%
4 | CCC(C)NC(=O)CN1CCC2(CC1)OCCO2 (stereo not drawn) | 34.18%
5 | CCCN1CCC(c2cc(CCOc3ccc(C(F)(F)F)cc3)[nH]n2)C1 (stereo not drawn) | 27.53%
6 | CC(=O)N1CCCC(c2ccc3sc(N)nc3n2)C1 (stereo not drawn) | 17.01%
7 | Cn1cc(N2CCN(c3ccc(C#N)cc3Br)CC2=O)cn1 | 42.2%
8 | COCCSCC(=O)NCc1ccc(N(C)C)cc1 | 47.04%
9 | CSC(C)C(=O)NCc1ccnc(N2CCN(C)CC2)c1 (stereo not drawn) | 22.29%
10 | O=C(CCN1CCOCC1)N1CCC(Cc2ccc(CO)cc2)C1 (stereo not drawn) | -11.66%
11 | O=C(C1CCC1)N1CCCC(c2ccnc(Nc3cnccn3)n2)C1 (stereo not drawn) | 57.82%
12 | CC1CCC(NS(=O)(=O)CC(=O)Nc2ccc(N3CCCC3)cn2)CC1 (stereo not drawn) | -3.25%
13 | CNC(=O)[C@@H]1C[C@@H](n2cc(-c3ccc(CN4CC=CC4)cc3)nn2)CN1 | -21.75%
14 | COc1ccccc1CCc1nc(CC2CCN(C)CC2)no1 | 34.46%
15 | CCCN(CC(=O)NC)C(=O)c1ccc(-c2nc(C)cs2)cc1 | 46.98%
16 | CNC1CCN(C2CCN(c3ccc(-c4ccco4)cc3)CC2)CC1 | 7.67%
17 | CC(C)N1CC(C(=O)NCc2ccnc(-n3cccn3)c2)CC1=O (stereo not drawn) | -47.05%
18 | Cc1ccc(-n2ccnc2)c(C(=O)NCCOCC(F)(F)F)c1 | 16.98%
19 | CN(C)C(=O)N1CCN(C)c2ncccc2C1 | 47.25%
20 | CCCC(C)Sc1nnnn1C1CCOCC1 (stereo not drawn) | 61.27%
21 | CN(Cc1nnc(C2CC2)n1C)C1CCN(CCc2cnn(C)c2)C1 (stereo not drawn) | 81.1%
22 | CCCc1n[nH]c(C2CN(C(=O)Cn3ccccc3=O)CCO2)n1 (stereo not drawn) | -53.98%

Row | Structure (SMILES) | INHIBITION
23 | NCC1(c2cccc(C(F)(F)F)c2)CC1 | 74.11%
24 | O=C(O)c1ccccc1-n1cnc(CN2CCCc3ccccc32)c1 | 37.36%
25 | CN1CCc2c(C#N)c(NCc3cccnc3)n3cnnc3c2C1 | -48.47%
26 | CSc1ccc(CN2C[C@@H]3CC[C@@](O)(c4ccc(C)cn4)[C@@H]3C2)cc1 | 61.3%
27 | OC(CN1CC(n2cccn2)C1)c1ccc2c(c1)OCCO2 (stereo not drawn) | -28.22%
28 | CC(C)N1CCOC(Cc2nn3c(Cc4ccccc4)nnc3s2)C1 (stereo not drawn) | 20.29%
29 | CNC(=O)c1sccc1S(=O)(=O)NC | 31.27%
30 | C=C(C)COc1ccccc1C(=O)NCCCc1nnn[nH]1 | -24.7%
31 | O=C1CC(N(C(=O)c2ccc(F)c(F)c2)C2CC2)C(=O)N1 (stereo not drawn) | -20.51%
32 | CCC[C@H]1CN(C(=O)Cn2ccccc2=O)C[C@@H]1NS(C)(=O)=O | 5.21%
33 | CC(=O)N(Cc1noc(C)n1)C1CCN(Cc2ccccn2)C1 (stereo not drawn) | 6.31%
34 | COCCN1C(=O)C[C@H]2[C@H]1CCN2Cc1ccccc1 | -34.48%
35 | CC(=O)N1CCCN(C(=O)CN(C)c2ccc(Cl)cn2)CC1 | 12.29%
36 | CCCc1nnc2sc(CC3CN(Cc4ccccc4)CCO3)nn12 (stereo not drawn) | 51.43%
37 | O=C(CCN1CCOC1=O)Nc1cnn(-c2ccccc2Cl)c1 | 51.46%
38 | CN(C)S(=O)(=O)N1CCC(C(O)c2ccc(Cl)cc2)CC1 (stereo not drawn) | 24.36%
39 | CC1CCN(S(=O)(=O)c2cccn(CC(=O)NC3CCCC3)c2=O)CC1 | -1.71%
40 | CN(CCc1nccs1)C(=O)CC1(O)CCCCC1 | 25.78%
41 | CCN1C[C@@H]2CN(C(=O)c3cccn3C)C[C@@H]2C1=O | 17.05%
42 | O=C(c1ccc(F)cc1)N1C[C@@H]2COC[C@]2(COc2cccnc2)C1 | -55.8%
43 | O=C(c1nc(COc2ccc3c(c2)OCO3)no1)N1CCCC1 | 2.41%
44 | CCN1CCc2cc(-c3cncn3CC(=O)NC(C)(C)C)ccc21 | 25.72%

Row | Structure (SMILES) | INHIBITION
45 | CN(Cc1c(F)cccc1Cl)C(=O)c1cnn(CCN2CCCCC2)c1 | 60.04%
46 | COCCNC(=O)[C@H]1C[C@@H]2CCN(CCc3ccccc3)C[C@H]2O1 | -56.44%
47 | Cn1cc(CN2CCCC(CCc3ccc(F)c(F)c3)C2)cn1 (stereo not drawn) | 64.2%
48 | CSCC(=O)N1CCCC(CCC(=O)N(C)CCc2ccccn2)C1 (stereo not drawn) | 28.62%
49 | COC(=O)CCCNC(=O)Nc1ccccc1OC | -3.99%
50 | O=C(Cc1c[nH]c2ccccc12)N1CCC(Nc2ccccc2)CC1 | -0.6%
51 | CCS(=O)(=O)NCc1cc(Br)c(OC)c(OC)c1 | 68.69%
52 | Cc1cnc(CN(C)C2CCN(CCCc3cnn(C)c3)C2)o1 (stereo not drawn) | 8.42%
53 | COc1ccc(CNC(=O)N2CCCC(Nc3ccccc3)C2)cn1 (stereo not drawn) | 17.48%
54 | Cn1cc(CN2C[C@H]3CCN(C(=O)c4cscn4)C[C@H]3C2)cn1 | 34.24%
55 | Cc1ncc(CNCC2CCC(C(N)=O)CC2)n1-c1ccccc1 (stereo not drawn) | 72.05%
56 | CS(=O)(=O)c1cccc(C(=O)NCc2nc3cc(F)ccc3[nH]2)c1 | 30.57%
57 | CCCn1cc(CNCC(c2ccc(C)s2)N2CCOCC2)cn1 (stereo not drawn) | 10.46%
58 | Cc1nn(C)c(N(C)C)c1CNCc1cccc(Cn2cncn2)c1 | -42.39%
59 | CS(=O)(=O)N1CC(c2n[nH]c3ncccc23)C1 | 31.98%
60 | O=C(NCc1nnc2ccccn12)N1CCc2sccc2C1 | 30.31%
61 | O=C(NC1CC1)C1CN(c2nc3ccccc3s2)CCN1 (stereo not drawn) | -17.07%
62 | Cc1cn[nH]c1C1CCCCN1C(=O)CCc1c(C)n[nH]c1C (stereo not drawn) | 5.34%
63 | CNS(=O)(=O)c1ccsc1C(=O)OC | -12.44%
64 | Cc1ccc(C)c(OCc2cc(C(=O)N(C)Cc3nonc3C)no2)c1 | 50.86%
65 | Cc1noc2ncc(C(=O)NCC3CCN(C(C)C)C3)cc12 (stereo not drawn) | -5.2%
66 | CCn1ccnc1CN1CCN(CCOc2ccc(C#N)cc2)CC1 | -12.75%

Row | Structure (SMILES) | INHIBITION
67 | COc1ccc(CCN2CCCC(CN(C)Cc3[nH]cnc3C)C2)cc1 (stereo not drawn) | 52.31%
68 | O=C(NCc1nnc2ccccn12)N1CCOC(c2ccsc2)C1 (stereo not drawn) | 63.39%
69 | Cc1nonc1C1CCCN1C(=O)c1cn2ccsc2n1 (stereo not drawn) | -120.95%
70 | Cn1ncc2c1CN(Cc1ccccc1F)CC2COCC1CC1 (stereo not drawn) | 21.42%
71 | CN(C)C[C@@H]1C[C@@H]2CN(C(=O)c3ccoc3)CC[C@@H]2N1CC1CC1 | -72.76%
72 | COCCOc1cc(C)ccc1NC(=O)N(C)Cc1cnn(C)c1 | 64.16%
73 | c1cc(CN2CC[C@H]3O[C@@H](COCC4CCOCC4)CC[C@H]32)ccn1 | -5.17%
74 | Cc1cc(C(=O)Nc2n[nH]c(C3CC3)n2)c2c(C)noc2n1 | -54.55%
75 | CN1CCC2(CC1)CN(C(=O)c1cccc3cccnc13)CCN2C | 9.11%
76 | CN1CCN(S(=O)(=O)C2CC2)Cc2cccnc21 | -5.9%
77 | COC1CCN(CCNC(=O)NC(C)c2cccc(Cl)c2)CC1 (stereo not drawn) | -23.58%
78 | CC(C(=O)NCc1ccnc(N2CCCCCC2)c1)n1cccn1 (stereo not drawn) | 53.33%
79 | COCCC(=O)NCCCOC1CCCc2ccccc21 (stereo not drawn) | -15.49%
80 | CC(=O)N1CCC(Cc2cncc(-c3c(C)n[nH]c3C)n2)C1 (stereo not drawn) | 23.22%
81 | CC(C)c1nc(C2CCCN(C(=O)c3ccc4[nH]cnc4c3)C2)no1 (stereo not drawn) | 33.91%
82 | CCn1cnnc1CNC(=O)N1CCOC(c2ccccc2Cl)C1 (stereo not drawn) | 42.19%
83 | CCOc1cccc2c1OCC(=O)N(c1ccc(N(C)C)cc1)C2 | 43.74%
84 | Cc1cccc(NC(=O)C2CSCN2C(=O)c2cnccn2)c1C (stereo not drawn) | -1.85%
85 | O=C(Nc1cccnc1)[C@H]1C[C@H]2CN(Cc3ccc(F)cc3)C[C@@H]1O2 | 6.35%
86 | CN1CCN(C(=O)N2CCCC2)Cc2cccnc21 | 52.3%
87 | O=C(c1nc(Cc2c[nH]c3ccccc23)no1)N1CCCC1 | 70.87%
88 | COc1cnc(N2CCCC(c3ncc[nH]3)C2)nc1 (stereo not drawn) | 6.39%

Row | Structure (SMILES) | INHIBITION
89 | O=C(NCc1nccs1)N1CCOC(c2ccccc2Cl)C1 (stereo not drawn) | -71.45%
90 | O=C(c1ccc[nH]1)N1CCN(C(c2ccccc2)C(F)(F)F)CC1 (stereo not drawn) | 11.88%
91 | O=C(Cn1cccnc1=O)NCCc1ccc2c(c1)OCCO2 | 0.9%
92 | COCCSCC(=O)NCc1ccnc(N(C)C)c1 | 50.61%
93 | CCCc1cc(CNc2cc(CCC)nc3ccnn23)on1 | -15.75%
94 | COC(=O)c1cccc(C(=O)N2CCN(C(=O)N(C)C)CC2(C)C)c1 | 7.42%
95 | O=C(NCCn1nc2ccccn2c1=O)c1cc(C2CC2)[nH]n1 | 25.03%
96 | CCCn1nc2c(cc1=O)CN(Cc1nnc(C3CC3)o1)CC2 | -7.73%
97 | O=C(NCCO)c1cc(-c2ccc3c(c2)CCO3)n[nH]1 | 51.31%
98 | Fc1ccc(CN2CCCC3(COCCN(Cc4c[nH]nn4)C3)C2)cc1 (stereo not drawn) | 23.81%
99 | Cc1cccc(C(=O)NC(C)CN2CCCC2=O)n1 (stereo not drawn) | 5.91%
100 | CCc1nccn1C1CCCN(C(=O)Cc2ccc(OC)c(F)c2)C1 (stereo not drawn) | 29.71%
101 | CC(C)NC(=O)c1nc(Cn2c(C(F)(F)F)nc3ccccc32)no1 | 37.53%
102 | N#CCCn1nc(C(F)(F)F)c2c1CCCC2 | 17.01%
103 | N#Cc1cccc(N2CC3(CCN(C(=O)c4cccnc4)C3)CC2=O)c1 (stereo not drawn) | 11.72%
104 | Cc1ccc(NC(=O)C2CSCN2C(=O)c2ccncc2)c(C)c1 (stereo not drawn) | 11.95%
105 | CCCOC(=O)C(C)Sc1nnnn1C1CCOCC1 (stereo not drawn) | 71.4%
106 | CN(C)CCN1CCN(Cc2cccs2)Cc2cccnc21 | 31.96%
107 | Cc1noc(CN(C)CC2CCCN(CCc3ccc(Cl)cc3)C2)n1 (stereo not drawn) | 35.26%
108 | Cc1cc(NC(=O)CN2CCCCC2Cn2nc(C)nc2C)on1 (stereo not drawn) | 27.5%
